These results are taken from PubChem BioAssay.

Experiment [1] is described as follows: HepG2 liver cancer cell viability effects, profiling panel, resazurin fluorescence, 24 h, PK04 Diversity Set (AID 1172). Also: test concentration not given here. Particulars: higher = more signal. (Alamar Blue is a resazurin reagent that responds to reducing activity.)
Experiment [2] is described as follows: basal S. cerevisiae growth modulation, no modifier, primary screen, OD600, strain BY4716, 24 h, basal condition (AID 1173). Particulars: OD600, 24 h, higher = more signal, called active from +8 up or from −8 down.
Experiment [3] in a line: MM1S myeloma cell viability, profiling panel, resazurin fluorescence, basal, 24 h, PK04 Diversity Set (AID 1174). Also: test concentration not given here. Particulars: higher = more signal, called active from +8 up or from −8 down.
Experiment [4] deals with Dihydroorotate dehydrogenase (quinone), mitochondrial (Plasmodium falciparum (isolate 3D7)) (UniProt Q08210). The experiment is described as follows: PfDHODH enzyme inhibitors, primary screen, biochemical, C-terminal His tag, absorbance 600 nm (AID 1175).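 Also: recombinant parasite enzyme with a five histidine tag at its C terminus; test concentration not given here.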 Conditions: DCIP absorbance 600 nm, higher = more signal, called active from +8 up or from −8 down.
Chain of Dihydroorotate dehydrogenase (quinone), mitochondrial (Plasmodium falciparum (isolate 3D7)) (Q08210 whole entry, looked up): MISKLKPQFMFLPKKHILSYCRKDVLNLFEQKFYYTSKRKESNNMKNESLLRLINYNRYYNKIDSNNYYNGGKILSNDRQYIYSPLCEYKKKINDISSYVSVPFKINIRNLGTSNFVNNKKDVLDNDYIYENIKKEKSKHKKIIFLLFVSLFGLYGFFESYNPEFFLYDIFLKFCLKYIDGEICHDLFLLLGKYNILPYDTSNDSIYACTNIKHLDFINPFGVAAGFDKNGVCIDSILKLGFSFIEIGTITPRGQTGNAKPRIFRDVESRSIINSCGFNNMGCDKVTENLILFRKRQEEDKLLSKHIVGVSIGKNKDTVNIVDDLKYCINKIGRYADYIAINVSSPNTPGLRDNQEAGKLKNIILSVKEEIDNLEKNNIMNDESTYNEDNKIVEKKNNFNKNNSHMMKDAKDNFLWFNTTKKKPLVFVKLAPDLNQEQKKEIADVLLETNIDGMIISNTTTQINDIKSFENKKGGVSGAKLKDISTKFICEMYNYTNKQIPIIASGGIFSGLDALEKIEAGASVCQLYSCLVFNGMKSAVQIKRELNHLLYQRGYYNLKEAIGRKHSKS
The nature of experiment [5]: P. aeruginosa biofilm formation inhibitors, primary screen, strain PAO1, LB-PBS medium, absorbance 600 nm (AID 1176). Also: test concentration not given here. Conditions: P. aeruginosa PAO1 growth/biofilm, A600, 12 h; higher = more signal.
A short description of experiment [6]: S. cerevisiae RM11-1a growth modifiers, primary screen, strain RM11-1a, OD600, basal, 24 h (AID 1177).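 Also: cultures grown under basal conditions with no added stressor; test concentration not given here.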 Conditions: OD600, 24 h, higher = more signal, called active from +8 up or from −8 down.
Experiment [7] is described as follows: E. coli acrAB mutant growth effects, primary screen, E. coli filamentation inducers, strain DRC39, OD650, 24 h (AID 1178).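 Also: growth measured as culture turbidity by optical density at 650 nm; test concentration not given here.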 Particulars: higher = more signal, called active from +8 up or from −8 down.
The nature of experiment [8]: E. coli acrAB mutant growth effects, primary screen, E. coli filamentation inducers, strain DRC39, OD650, 48 h (AID 1179).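 Also: screen aims at cell division blockers that make cells filament.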 Conditions: E. coli DRC39 delta-acrAB growth, higher = more signal, called active from +8 up or from −8 down.
Experiment [9] can be described thus: RPMI8226 myeloma cell viability, profiling panel, resazurin fluorescence, basal, 24 h, PK04 Diversity Set (AID 1180).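 Also: RPMI8826 multiple myeloma cell line at 5000 cells per well; test concentration not given here.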 Conditions: higher = more signal.
Experiment [10] concerns the target E3 ubiquitin-protein ligase XIAP (Homo sapiens) (UniProt P98170). Description: XIAP binders, primary screen, biophysical, small-molecule microarray, fluorescence 635 nm (AID 1181).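 Also: score merges 667 nm emission and signal to noise over triplicate slides.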 Particulars: small-molecule microarray binding, higher = more signal.

Activity calls are given as the source filed them. Unless noted, no rule for the calls is given here.

Chain of E3 ubiquitin-protein ligase XIAP (Homo sapiens) (P98170 whole entry, looked up): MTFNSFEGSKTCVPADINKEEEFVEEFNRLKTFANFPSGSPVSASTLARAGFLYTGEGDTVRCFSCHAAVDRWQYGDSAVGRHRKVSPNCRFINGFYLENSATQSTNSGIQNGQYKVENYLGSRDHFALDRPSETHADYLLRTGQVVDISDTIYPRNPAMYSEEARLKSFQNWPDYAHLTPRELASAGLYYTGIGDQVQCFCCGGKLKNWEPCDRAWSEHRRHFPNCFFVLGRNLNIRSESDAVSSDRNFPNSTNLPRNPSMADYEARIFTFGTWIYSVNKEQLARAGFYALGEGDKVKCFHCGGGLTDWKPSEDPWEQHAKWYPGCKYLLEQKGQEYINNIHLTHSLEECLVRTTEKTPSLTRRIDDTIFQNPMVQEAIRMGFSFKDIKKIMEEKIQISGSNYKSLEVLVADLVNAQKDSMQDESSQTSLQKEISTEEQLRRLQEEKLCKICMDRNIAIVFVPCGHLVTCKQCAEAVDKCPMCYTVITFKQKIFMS

Take `CCOC(=O)[C@H]1C[C@H]2O[C@@]23C[C@H]1C(=O)N1CCCC1[C@@H]3O[Si](C)(C)C(C)(C)C` (stereo not given in full): the z-score in experiment [1] was -0.332; in experiment [2], -4.67 (inactive); in [3] it was -0.88 (inactive); in experiment [5], 0.367 (inactive); in experiment [6] it was -0.521 (inactive); in experiment [7] it was -0.205 (inactive). Moreover, the z-score is -0.595 (inactive) in experiment [8] and 0.0096 in [9]. Further, the composite z-score in experiment [4] is -0.17 (inactive); in [10] it was -0.083.

Consider `CCOC(=O)C1=CC[C@@H](c2ccccc2Cl)N(S(=O)(=O)c2ccc(C)cc2)C1`, for which the z-score in experiment [1] was -0.358; in [2] it was -1.65 (inactive); in [3], 0.0161 (inactive); in [5], -0.308 (inactive); in experiment [6] it was -0.24 (inactive); in [7], -0.203 (inactive). For the same molecule, the z-score in experiment [8] is 1.03 (inactive); in [9], -1.37. Besides, the values for the composite z-score in experiment [4] and in [10] were -0.978 (inactive) and -0.0115, respectively.

With `CCN(CC)c1ccc(N2CC=CC34O[C@@H]5C=CCCOC(=O)C5[C@H]3C(=O)N(CCCCCO)[C@@H]4C2=O)cc1` (stereo not given in full), the z-score in experiment [1] is 1.72; in experiment [2] it was -0.8 (inactive); in [3] it was 0.974 (inactive); in [5], 0.165 (inactive); in experiment [6] it was -0.866 (inactive); in experiment [7] it was 2.21 (inactive). For the same molecule, the z-score in experiment [8] was 2.23 (inactive); in experiment [9], 1.16. In addition, the composite z-score in experiment [4] is -0.644 (inactive); in experiment [10], 0.354.

Take `COC(=O)[C@@]1(Cc2ccc(F)cc2)[C@H]2c3cc(C(=O)N4CCCC4)n(Cc4cccc5ccccc45)c3C[C@H]2CN1C(=O)c1ccccc1`: the z-score in [1] was -0.296; in experiment [2], 1.28 (inactive); in [3], -1.53 (inactive); in [5], 0.784 (inactive); in experiment [6], 0.0161 (inactive); in experiment [7] it was -1.11 (inactive). In addition, the z-score is -0.974 (inactive) in experiment [8] and -1.25 in experiment [9]. In addition, the values for the composite z-score in experiment [4] and in [10] were -0.422 (inactive) and 0.487, respectively.

`O=C1C2C=CC(C(O)c3cccs3)N(Nc3ccccc3F)C2C(=O)N1c1ccccc1` (stereo not given): the z-score is 1.21 in experiment [1]; -1.3 (inactive) in experiment [2]; 0.982 (inactive) in experiment [3]; 0.574 (inactive) in experiment [5]; -0.24 (inactive) in [6]; -0.0052 (inactive) in [7]. Besides, the z-score in experiment [8] is 1.05 (inactive); in experiment [9], 0.562. The values for the composite z-score in experiment [4] and in experiment [10] were 0.609 (inactive) and 0.33, respectively.

On to `COc1cccc(C(=O)O[C@H]2CC[C@]3(C)C4=C(CCC3C2(C)C)[C@]2(C)CC[C@H]([C@H](C)CCCC(C)C)[C@@]2(C)CC4)c1` (stereo not given in full), for which the z-score in [1] was 0.514; in experiment [2], -0.488 (inactive); in experiment [3] it was 0.697 (inactive); in experiment [5], 0.671 (inactive); in [6], -1.62 (inactive); in experiment [7], 0.621 (inactive). For the same molecule, the results for the z-score in experiment [8] and in experiment [9] were 1.18 (inactive) and 0.815, respectively. In addition, the composite z-score in [4] is -2.17 (inactive); in experiment [10] it was 0.132.

In the case of `CC(C)(C)N1CC=CC23O[C@@H]4C=CCOC(=O)[C@@H]4[C@H]2C(=O)N(CCCCCO)[C@@H]3C1=O` (stereo not given in full), the z-score was -0.308 in experiment [1]; 0.285 (inactive) in experiment [2]; -0.728 (inactive) in experiment [3]; 0.0962 (inactive) in experiment [5]; -0.0325 (inactive) in [6]; -1.09 (inactive) in experiment [7]. In addition, the z-score is -1.2 (inactive) in experiment [8] and -0.867 in experiment [9]. In addition, the composite z-score was -0.0531 (inactive) in [4] and 0.333 in experiment [10].

In the case of `N#Cc1ccc(NN2C(C(O)C3CCCCC3)C=CC3C(=O)N(c4ccccc4)C(=O)C32)cc1` (stereo not given), the z-score in [1] is -0.779; in [2], -0.394 (inactive); in [3], -0.668 (inactive); in experiment [5], 1.14 (inactive); in experiment [6], -0.28 (inactive); in experiment [7], -0.427 (inactive). Also, the z-score in experiment [8] is -0.673 (inactive); in [9], -0.848. Moreover, the results for the composite z-score in experiment [4] and in [10] were -0.177 (inactive) and 0.262, respectively.

With `N#Cc1ccc(NN2C(C(O)c3ccc([N+](=O)[O-])cc3)C=CC3C(=O)N(c4ccccc4)C(=O)C32)cc1` (stereo not given), the z-score in experiment [1] is -1.07; in experiment [2], -0.203 (inactive); in experiment [3], -0.55 (inactive); in experiment [5], 1.23 (inactive); in [6], -0.487 (inactive); in experiment [7] it was -0.685 (inactive). The z-score was -0.418 (inactive) in experiment [8] and -1.08 in [9]. The composite z-score in experiment [4] is -0.0079 (inactive); in [10], -0.0391.

Take `CCOC(=O)C1=CCC(c2ccc(C#N)cc2)N(S(=O)(=O)c2ccc(C)cc2)C1` (stereo not given): the z-score in experiment [1] is -0.688; in experiment [2], 0.916 (inactive); in [3], -1.35 (inactive); in [5], 0.654 (inactive); in experiment [6], 0.906 (inactive); in experiment [7], -0.445 (inactive). Also, the z-score was 0.435 (inactive) in experiment [8] and -1.94 in experiment [9]. Moreover, the composite z-score in experiment [4] was -0.496 (inactive); in experiment [10], -0.187.

Take `CC(C)CNC(=O)[C@@]1(c2ccc([N+](=O)[O-])cc2)CC(=O)N(CC23CC4CC(CC(C4)C2)C3)[C@@H]1c1ccc(CO)cc1`: the z-score in experiment [1] was -1.69; in experiment [2], -0.565 (inactive); in experiment [3] it was -2.08 (inactive); in experiment [5] it was 0.913 (inactive); in experiment [6] it was -0.813 (inactive); in [7] it was 0.629 (inactive). Also, the z-score in [8] was 1.25 (inactive); in experiment [9], -3.32. The figures for the composite z-score in [4] and in [10] were -1.23 (inactive) and -0.193, respectively.
